From PubChem
Shown are actives, neighbours in structure and some others; about 11% of the full set was active somewhere.
L3MBTL1 block = blocks human L3MBTL1. AID 485360. Q9Y468. 230,000 compounds, 0.66% hits. Potency, µM (highest dose often 57.1 µM), for the others: top-dose activity, negative = inhibition, usual class: inhibitors. AlphaScreen L3MBTL1–H3K9me1 peptide binding; note: potency is the fitted concentration of half-maximal effect; % is set by controls: 0 for no effect and ±100 for the full control effect; nearly all actives have a fitted effect of over 60% in size
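Displacement of a biotinylated histone H3(1-15) peptide monomethylated at Lys9 (75 nM) from L3MBTL1 (50 nM) was measured by AlphaScreen after a 30 min room-temperature compound incubation; cefsulodin titration served as intraplate control.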
BAZ2B block = blocks human BAZ2B. 360,000 compounds, 4.4% hits. Potency, µM (doses to about 114 µM), inactives show at the top dose activity change, negative = inhibition, actives largely listed as inhibitors. Q9UIF8. AID 504333. AlphaScreen BAZ2B-H3K14Ac peptide displacement; note: potency is the fitted concentration of half-maximal effect; % is set by controls: 0 for no effect and ±100 for the full control effect; nearly all actives have a fitted effect of over 60% in size
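AlphaScreen luminescence quantifies BAZ2B engagement of H3K14Ac peptide; the protein and biotinylated peptide are both at 50 nM final, buffer PBS pH 7.4 with 0.01% Tween-20, all steps at room temperature.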
JMJD2A Tudor = blocks the human JMJD2A Tudor domain; 390,000 compounds, 4.4% hits; O75164; Potency, µM (doses to about 114 µM), for the others: at the highest dose activity change, negative = inhibition, hits mostly inhibitors; AlphaScreen JMJD2A-Tudor / H3K4me3 peptide binding; note: potency is the fitted concentration of half-maximal effect; % is set by controls: 0 for no effect and ±100 for the full control effect; nearly all actives have a fitted effect of over 50% in size
PI5P4K alpha inh = blocks human PI5P4K alpha kinase activity | AID 652105 | P48426 | 330,000 compounds, 1.2% hits | max response, % | PI5P4Kalpha enzyme, ADP-Glo luminescence, 60 min; active compounds read low; active = max response of -50% or lower; inconclusive = between -30% and -50%; inactive = -30% or higher; note: value at the top dose of about 77 µM; % is set by controls: 0 for no effect and ±100 for the full control effect
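Controls without substrate or without enzyme flank wells where PI5P4Kalpha converts substrate using 5 microM ATP (final). Incubation lasts 60 minutes at room temperature; ADP formed is read by ADP-Glo luminescence.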
HP1b binding inh = HP1-beta chromodomain-methylated histone interaction inhibition; 390,000 compounds, 0.56% hits; AlphaScreen HP1-beta / biotin-H3K9me3 peptide binding; Potency, µM (top dose mostly 114 µM), without a hit: at the highest dose activity change, negative = inhibition, actives largely listed as inhibitors; P83916; note: potency is the fitted concentration of half-maximal effect; nearly all actives have a fitted effect of over 70% in size
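AlphaScreen: HP1-beta (50 nM) preformed 30 min with biotin-H3(1-18)K9me3 peptide (50 nM) in PBS pH 7.4, 0.01% Tween-20. Compound added for 30 min at RT, then streptavidin donor/nickel chelate acceptor beads (10 ug/mL) for 30 min.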
G9a inh = inhibitors of human histone lysine methyltransferase G9a; Q96KQ7; 350,000 compounds, 8.8% hits; G9a H3K9 monomethylation, AlphaScreen, 2 h; Potency, µM (highest dose often 102 µM), without a hit: at the top dose activity, negative = inhibition, hits mostly inhibitors; AID 504332; note: potency is the fitted concentration of half-maximal effect; % is set by controls: 0 for no effect and ±100 for the full control effect; nearly all actives have a fitted effect of over 75% in size
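G9a (20 nM) preincubated 15 min RT with compounds, then 500 nM biotinylated H3K9 peptide and 20 uM SAM added; 2 h RT reaction. Monomethyl-H3K9 product detected by AlphaScreen with anti-H3K9me1 antibody, streptavidin donor and anti-rabbit IgG acceptor beads.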
An asterisk follows results filed as active; u = inconclusive; x = no result shown; [ ] = remark or other dose. Unless noted, calls come from the whole dose curve; as a rule, active = well fitted inhibition curve with a large enough effect; inconclusive = small, poorly fitted or top-dose-only effect; inactive = no such curve, though single readings can be large or run the other way.

SMILES	L3MBTL1 block	BAZ2B block	JMJD2A Tudor	PI5P4K alpha inh	HP1b binding inh	G9a inh
CC(=O)c1ccc(Nc2nc3ccccc3nc2-n2nc(C)cc2C)cc1	x	13%	7%	x	49%	14%[59 µM]
O=C(O)c1ccc(N=Nc2c(O)[nH]c3ccc(Br)cc23)cc1	x	79µM*	u	-22	21%	8%[2.33 µM]
CNC(=S)N(CCc1c(C)[nH]c2ccc(OC)cc12)Cc1cc(OC)c(OC)c(OC)c1	-8%	45µM*	u	4	3%	50µM*
COc1ccccc1C(=O)NNC(=S)NC(=O)c1cccs1	x	-10%	x	x	x	43%
CCCN(Cc1ccccc1)C(=S)Nc1ccc(OCC)cc1	-2%	-20%	1%	6	33%	6%
COc1ccc(CC(=O)Nc2ccc(N3CCOCC3)cc2)cc1S(=O)(=O)N1CCOCC1	x	1%	-21%[11.4 µM]	0	45%	4%[59 µM]
CCCCn1c(N)c(N(CCC(C)C)C(=O)C2=NN(c3cc(C)ccc3C)C(=O)CC2)c(=O)[nH]c1=O	2%	12%	-1%	-5	55%	40µM*
CCCCCc1nc2sc3c(c2c(=O)n1NC(=O)c1ccc([N+](=O)[O-])cc1)CC(C)(C)OC3	-6%	-10%	u	1	-19%	71µM*
C=CCOC(/C=C/c1ccccc1)CC (stereo unspecified)	x	x	-8%	x	31%	x
CCOC(=O)N1CCN(S(=O)(=O)c2ccc(C(=O)N(CCCN(C)C)c3nc4ccc(OC)cc4s3)cc2)CC1	x	-18%	-17%	2	10%	u
COc1ccc(-c2cc(C)no2)cc1S(=O)(=O)NCCc1ccco1	x	u	79µM*	-13	-30%	7%[0.0925 µM]
COc1cc(OC)cc(C(=O)Nc2cccc(NC(=O)c3ccccc3)c2)c1	x	-5%	-27%	7	u	19%
CCCOC(=O)CSc1nnc2ccc3ccccc3n12	x	-17%	u	x	57%	-29%[59 µM]
COc1cccc(CNC(=O)C(Cc2ccccc2)NS(=O)(=O)c2ccc3c(c2)oc(=O)n3C)c1 (stereo unspecified)	x	u	2%	x	38%	-5%[59 µM]
O=C1c2cccnc2C(Nc2cccc(F)c2)N1Cc1ccco1 (stereo unspecified)	-8%	-28%	-5%	-16	17%	25µM*
CC1=CN2C(=N)/C(=C/c3ccco3)C(=O)N=C2S1	-8%	-37%	-12%	u	7%	-11%[59 µM]
O=C(CCl)c1ccc2[nH]c(=O)oc2c1	-9%	u	-23%	-23	47%	45µM*
CC(C)(C)NC(=O)C(c1ccncc1)N(C(=O)Cn1nnc(-c2ccc(F)cc2)n1)c1ccccc1 (stereo unspecified)	u	u	u	-4	-4%	22µM*
COc1ccc(N/C(=C2\CCCC2=O)C2CCCCC2)cc1	x	x	56µM*	-1	-11%	x
COc1cc2c(cc1OC)CN(Cc1ccc(OC)c(C)c1OC)CC2	2%	50µM*	1.6µM*	x	-56%	u
CCOC(=O)c1ccc(S(=O)(=O)Nc2nc3cc(S(=O)(=O)NC4=NCCCCC4)ccc3s2)cc1	-7%	x	89µM*	-54*	-22%	3.5µM*
Cc1ccc(CNC(=O)c2cnc3c(-c4ccccc4)c(C)nn3c2C)o1	x	-20%	-12%	x	30%	-2%[59 µM]
O=C(COc1ncnc2ccccc12)N1CCN(C(=O)c2ccco2)CC1	2%	3%	-2%	2	26%	-6%
CCn1c2ccccc2c2cc(CNCc3ccc(OC)cc3OC)ccc21	-23%	45µM*	u	-1	u	40µM*
N#Cc1ccc(CSc2nnc(-c3ccc(Br)cc3)o2)cc1	x	-13%	-4%	x	38%	7%[59 µM]
SMILES	L3MBTL1 block	BAZ2B block	JMJD2A Tudor	PI5P4K alpha inh	HP1b binding inh	G9a inh
Nc1cc(C(F)(F)F)ccc1S(=O)(=O)Nc1cccc2c1NCCC2	x	x	u	x	12%	x
NS(=O)(=O)c1ccc(NC(=O)CSc2nc3c(cnn3-c3ccccn3)c(=O)[nH]2)cc1	-3%	9%	u	3	14%	40µM*
C/C(=N\NC(=O)C1(C)CC1(Br)Br)c1ccc([N+](=O)[O-])cc1 (stereo unspecified)	32%	-1%	-9%	1	30%	20%[59 µM]
COc1ccc2ccccc2c1CNC(C)CCc1ccccc1 (stereo unspecified)	2%	-15%	79µM*	1	-1%	x
Cn1c(=O)n(C)c2cc([N+](=O)[O-])c(N3CCN(C(=O)c4cccc(Cl)c4)CC3)cc21	-14%	56µM*	-23%[57.1 µM]	3	1%	19%[59 µM]
Cc1ccc(NC(=O)Cn2nc(N3CCN(c4ccccc4)CC3)ccc2=O)cc1F	x	-34%	-36%	x	5%	-33%[59 µM]
Cc1[nH]c2ccccc2c1C(O)CN1CCN(c2cccc(C(F)(F)F)c2)CC1 (stereo unspecified)	-6%	40µM*	56µM*	17	u	56µM*
Cc1cccc(NC(=O)c2nc[nH]c2C(=O)N[C@@H](C)CO)c1	x	x	x	-3	x	x
CCc1ccc2nc(N(CCCN(C)C)C(=O)c3ccc(S(=O)(=O)N4CCc5ccccc5C4)cc3)sc2c1	x	u	-14%	-6	15%	x
CC1CCCCN1S(=O)(=O)c1ccc(C(=O)N(CCCN(C)C)c2nc3cc4c(cc3s2)OCO4)cc1 (stereo unspecified)	x	u	u	4	-4%	50µM*
Cc1cc(C)cc(N2CN=c3s/c(=C\c4ccco4)c(=O)n3C2)c1	-6%	u	-23%	-12	-25%	-10%[59 µM]
OC(c1ccccc1)(c1ccccc1)C1CCN(C(=S)NC2CCCC2)CC1	-4%	-32%	-22%	-6	-6%[57 µM]	40µM*
Cc1ccc(-c2nc(=Nc3ccccc3)sn2-c2ccccc2)cc1	x	x	-24%[57.1 µM]	x	-30%[57 µM]	x
Cc1cccc(NC(=S)NNC(=O)c2cc3c(s2)CCC(C)C3)c1C (stereo unspecified)	3%	11%	u	0	-7%	u
O=[N+]([O-])c1ccc(Sc2ccccn2)nc1	-5%	-11%	-14%	2	33%	45µM*
Cc1cccc(NC(=O)C2C3C=CC(O3)C2C(=O)O)c1C (stereo unspecified)	x	-5%	-32%	1	47%	35µM*
CCOC(=O)CSc1nnc(CSc2nc(N)c3c(C)c(C)sc3n2)n1-c1ccccc1	1%	6%	-28%	2	14%	45µM*
COc1ccc(N2C(=O)/C(=C3/C=CC=CN3C)SC2=S)cc1	-11%	-37%	-30%	1	-24%	45µM*
Cc1c(C(=O)N(C)C)sc2c1c(=O)n(-c1ccccc1C(F)(F)F)c(=O)n2Cc1ccccc1C#N	x	-15%	-18%	x	-3%	15%[59 µM]
COc1cc(NC(=O)Cn2c(=O)n(CC(=O)NCCc3ccc(OC)c(OC)c3)c(=O)c3sccc32)cc(OC)c1	x	0%	-15%	x	35%	1%[59 µM]
CC(=O)Oc1cc(C(F)(F)F)ccc1C(=O)O	x	x	x	x	x	-38%[5.15 µM]
COc1ccc(-c2nc3scc(CCNS(=O)(=O)c4c(C)noc4C)n3n2)cc1OC	x	-5%	-12%	x	33%	-10%[59 µM]
COCCn1c(=O)c(-c2cn(C)c3ccccc23)nc2cnc(N3CCNCC3)nc21	x	x	x	x	x	10%[0.501 µM]
CCOc1ccc(NC(=O)c2ccc(NC(=O)c3cn4c5c(c(N6CCN(C)CC6)c(F)cc5c3=O)OCC4C)cc2)cc1 (stereo unspecified)	-5%	-32%	-11%	-12	7%	50µM*
